# Only some compounds are listed: those with a hit (about 5.6% of all), similar ones and a draw of the others.
# Cardio protect = protects H9c2 cardiomyocytes from peroxide injury; protection from H2O2 cell death, % at 20 µM; H2O2 injury protection, ATPLite, 2 h; hit rate 0.63% among 360,000;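 active = compounds giving at least 50% protection of heart cells from peroxide-induced death in the single-dose screen, raw or plate-pattern-corrected value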;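 also: 0% = DMSO wells with peroxide and 100% = DMSO wells without peroxide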
# PHOSPHO1 block = blocks human PHOSPHO1 phosphatase activity; Q8TCT1; recombinant PHOSPHO1, absorbance phosphatase assay; inhibition, % at 13.3 µM; hit rate 1.1% among 290,000; AID 1565; in the data active = inhibition above about 60%
# Target sequence (Q8TCT1 whole entry, looked up): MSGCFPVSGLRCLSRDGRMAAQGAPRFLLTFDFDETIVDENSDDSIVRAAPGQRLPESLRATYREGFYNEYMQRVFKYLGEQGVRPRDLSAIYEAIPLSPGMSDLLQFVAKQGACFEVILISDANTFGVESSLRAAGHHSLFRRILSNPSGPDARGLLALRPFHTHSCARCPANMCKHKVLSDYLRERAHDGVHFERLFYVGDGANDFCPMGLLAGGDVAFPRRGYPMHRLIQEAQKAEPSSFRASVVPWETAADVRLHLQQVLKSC
# ALR inh = inhibitors of human sulfhydryl oxidase ALR. P55789. purified ALR, DTT oxidation, H2O2 HRP-luminol luminescence. inhibition, % (no concentration beside the values). hit rate 3.8% among 290,000. AID 485317;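 active = mean replicate inhibition above about 79%, with every replicate also reaching it, limit read from the data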
# Target sequence (P55789 whole entry, looked up): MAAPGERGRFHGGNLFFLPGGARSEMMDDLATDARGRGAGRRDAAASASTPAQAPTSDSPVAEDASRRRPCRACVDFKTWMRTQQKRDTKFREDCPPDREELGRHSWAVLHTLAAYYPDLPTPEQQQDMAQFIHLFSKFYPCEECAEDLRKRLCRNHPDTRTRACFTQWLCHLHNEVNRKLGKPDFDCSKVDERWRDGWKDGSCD
# PfGluPho inh = PfG6PD (Plasmodium falciparum) enzyme inhibition | PfGluPho enzyme, NADPH resazurin-diaphorase fluorescence | inhibition, % at 20 µM | hit rate 0.78% among 350,000;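 active = inhibition reaching at least a set limit at 20 µM in the primary screen, cut at about 59% in these data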;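 also: 0% = DMSO wells with substrate and 100% = DMSO wells lacking glucose-6-phosphate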
# M18AAP inhibitor = blocks P. falciparum M18 aspartyl aminopeptidase; inhibition, % at 7.35 µM; recombinant PfM18AAP, H-Glu-NHMec fluorogenic cleavage; hit rate 1.2% among 290,000;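 active = inhibition above the campaign mean inhibition over all tested compounds plus 3 SD, cut at about 28% in these data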;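 also: 0% = plate median of test compound wells and 100% = 2 mM ZnCl2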
# An asterisk follows results filed as active; nt = no result shown.
SMILES,Cardio protect,PHOSPHO1 block,ALR inh,PfGluPho inh,M18AAP inhibitor
CC(=O)C(=Nc1ccccc1Cl)NNc1ccc(Cl)cc1,-18.6,1.7,95.1*,30.1,-63.9
Cc1ccc(C)c(SCC(=O)Nc2cccnc2Cl)c1,-9.1,-17.5,-14.4,13.9,-0.7
CSCC[C@H](NC(=O)N1CCn2c1nc1ccccc12)C(=O)NCc1ccco1,-4.6,14.4,96.2*,14.2,4.0
O=C1NC(=O)/C(=C\c2ccc(Sc3ccc(Cl)cc3)o2)N1,-3.6,13.9,90.4*,12.6,-6.4
O=C(ONc1ccc(N=NC(=O)c2ccccc2O)cc1)c1ccccc1,-11.3,83.1*,97.8*,-24.3,11.7
C/C(=N\NC(=O)CCc1ccc(S(=O)(=O)N2CCOCC2)cc1)c1ccccc1Cl,-2.0,32.0,98.5*,5.9,-10.7
O=C(COC(=O)CN1C(=O)COc2ccccc21)NCc1ccc(F)cc1,-6.9,nt,-8.2,4.1,nt
Cc1ccc2c(c1)NC(=O)c1cccnc1N2,-14.6,15.3,98.4*,4.5,-72.4
Cc1cc(=O)n2nc(N3CCC(C(=O)N4CCN(c5ccccc5)CC4)CC3)sc2n1,9.1,49.6,nt,11.1,6.1
CC1(C(=O)NC2CCCC2)CCC(=O)N1CCOc1ccccc1 (stereo unspecified),3.0,nt,nt,nt,nt
CC1CCC(C#N)(N(C)C(=O)CSc2nnc(C3CC3)n2C2CC2)CC1 (stereo unspecified),-1.9,nt,nt,4.6,nt
Cc1ccc(C(=O)NC(=S)NNC(=O)c2ccc([N+](=O)[O-])cc2)cc1,9.9,-67.3,98.8*,-31.8,-1.0
O=C(CCc1nc2ccccc2c(=O)[nH]1)N1CCN(S(=O)(=O)c2cc(Cl)ccc2Cl)CC1,61.0*,nt,nt,0.6,nt
COC(=O)c1ccc(CSCC(=O)Nc2ccccc2)cc1,-1.3,32.5,92.0*,16.9,-3.2
COc1ccc(CN2C[C@@H](CO)O[C@@H](n3cnc4c(N5CCN(CCO)CC5)ncnc43)C2)cc1,3.5,nt,nt,nt,nt
CCC1(C)Cc2c(sc3nc(NC)n(C)c(=O)c23)CO1 (stereo unspecified),15.0,47.2,59.5,7.9,0.7
CCCc1c(C(=O)N/N=C(\C)CCc2ccccc2)nnn1-c1nonc1N,-0.4,67.0*,-6.3,-8.4,7.7
O=C1c2ccccc2NC(c2ccc(O)cc2)N1/N=C/c1ccc(O)cc1 (stereo unspecified),-5.6,-9.7,99.4*,48.0,-6.0
COc1ccccc1/C=C/C(=O)Nc1cccc(C(C)=O)c1,18.3,68.6*,-8.4,35.2,-3.6
COC(=O)c1cc(F)c(-n2cncn2)c(F)c1,3.9,27.6,-2.3,-7.5,1.4
CCc1nccn1CCC(=O)N1CCCC(Nc2ccc(C(C)C)cc2)C1 (stereo unspecified),-3.1,9.0,68.8,2.1,-10.7
O=C(CSc1nc2ncc(Cl)cc2[nH]1)Nc1ccccc1-c1ccccc1,-9.8,15.9,-1.6,-14.2,-4.3
COc1cccc(/C=N/NC(=O)Cn2nc(C)c([N+](=O)[O-])c2C)c1O,53.5*,-21.4,87.8*,-23.4,-2.5
N#C/C(=C\c1c[nH]c2ccccc12)C(=O)NC1CC1,-8.9,49.9,-10.6,29.3,-11.9
COc1ccccc1NS(=O)(=O)c1cc(NC(=O)C(C)(C)C)ccc1N1CCOCC1,30.6,nt,-0.9,2.2,nt
SMILES,Cardio protect,PHOSPHO1 block,ALR inh,PfGluPho inh,M18AAP inhibitor
O=C(NC(=S)Nc1cccc2ncccc12)c1ccco1,-0.8,-67.7,-27.0,9.8,7.7
O=C(Nc1ccccc1N1CCCC1)C1CC(=O)N(Cc2ccccc2)C1 (stereo unspecified),-3.3,nt,97.5*,-5.8,nt
FC(F)(F)c1cccc(CNC(=S)Nc2ccccc2)c1,-5.7,61.8*,-16.1,5.3,0.9
Cc1cccc(N2CCN(C(=O)Cn3nc(C)n4cccc4c3=O)CC2C)c1 (stereo unspecified),17.7,-8.8,91.2*,8.3,0.6
CCCNC(=O)c1onc(CS(=O)(=O)c2cc(C)cc(C)c2)c1C(=O)NCCC,-4.4,nt,-1.5,1.6,nt
CC(=O)Nc1cc(NC(C)=O)c(N=Nc2ccccc2)cc1C,-7.9,22.5,-8.9,-3.2,-5.2
COc1cc(/C=N/Nc2nc(C)cc(=O)[nH]2)ccc1O,-5.1,20.3,98.5*,-9.0,18.9
Cc1ccc(-c2nnc(Nc3ccc(CC(N)=O)cc3)c3ccccc23)cc1S(=O)(=O)NCCO,5.9,39.1,0.2,-5.4,8.2

# Bioassay records: PubChem BioAssay, several laboratories
